High-throughput results as filed in PubChem.
hgDAF12 agonist: hgDAF-12 agonism, primary luciferase screen; activation, % at 6.8 µM; 370,000 compounds, 1.8% hits; HEK293 GAL4-hgDAF12 UAS-luciferase reporter, agonist luminescence; normalized to butyrate control;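 active = activation above a cutoff set at the mean of all screened compounds plus 3 SD, cut at about 10% in these data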;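 note: 0% = DMSO wells and 100% = sodium butyrate wells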
DAX1 inh-1: NR0B1 (DAX1) inhibition; HEK293 Gal4-DAX1 luciferase reporter, luminescence; AID 504766; 340,000 compounds, 0.99% hits; inhibition, % at 6.75 µM;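 active = inhibition above the mean over all tested compounds plus 3 SD, cut at about 4.2% in these data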;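 note: 0% = DAX1-transfected cells with DMSO and 100% = empty-vector control cells with DMSO; inhibition shows as a rise in luminescence from relieved DAX1 repression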
Target sequence (P51843 207-470 limits assumed): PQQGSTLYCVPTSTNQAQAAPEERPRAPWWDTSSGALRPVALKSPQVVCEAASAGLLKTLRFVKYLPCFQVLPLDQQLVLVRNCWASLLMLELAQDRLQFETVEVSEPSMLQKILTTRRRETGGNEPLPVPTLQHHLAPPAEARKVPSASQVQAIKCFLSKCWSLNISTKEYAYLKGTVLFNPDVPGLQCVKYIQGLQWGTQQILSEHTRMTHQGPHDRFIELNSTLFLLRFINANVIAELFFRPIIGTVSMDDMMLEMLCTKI
ssDAF-12 act: activators of S. stercoralis DAF-12 nuclear receptor; AID 652126; 370,000 compounds, 1% hits; activation, % at 6.8 µM; HEK293 ssDAF-12/GRIP1 lit1-tk-luc reporter, luminescence; % of 3 µM dafachronic acid response;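 active = activation above the mean over all tested compounds plus 3 SD, cut at about 0.9% in these data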;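 note: 0% = DMSO-only wells and 100% = 3 µM delta7-dafachronic acid wells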
DAX1 inh-2: blocks DAX1 repression of SF-1 activated StAR promoter; HEK293T StAR-luciferase reporter, SF-1/DAX-1 repression relief; inhibition, % at 6.8 µM; 370,000 compounds, 1.1% hits; AID 652010;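 active = inhibition above the mean over all tested compounds plus 3 SD, cut at about 3.6% in these data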;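 note: 0% = DAX-1 cells with DMSO and 100% = cells lacking DAX-1 with DMSO; higher inhibition means more luminescence from relief of DAX-1 repression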
hcDAF12 agonist: activates DAF-12 receptor from parasite H. contortus | HEK293 hcDAF-12 lit1-tk-luc reporter, luminescence; 0% DMSO, 100% Δ7-dafachronic acid | activation, % at 6.8 µM | 370,000 compounds, 1.4% hits | AID 652067;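 active = activation above the mean of all tested compounds plus 3 SD, cut at about 5.5% in these data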;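 note: 100% = response to 3 µM Δ7-dafachronic acid high control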
LXR ag: counter-screen for hcDAF-12 agonists: agonists of human LXR-beta; shares compounds with hcDAF12 agonist; HEK293 Gal4-LXR tk-luc reporter, luminescence, 24 h; normalized: DMSO 0%, positive control 100%; activation, % at 6.8 µM; 3,400 tested, under 10 active;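 active = mean percent activation of the reporter above a cutoff set as the average over tested compounds plus their standard deviation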
Target sequence (P55055 whole entry, looked up, the tested form may be a part): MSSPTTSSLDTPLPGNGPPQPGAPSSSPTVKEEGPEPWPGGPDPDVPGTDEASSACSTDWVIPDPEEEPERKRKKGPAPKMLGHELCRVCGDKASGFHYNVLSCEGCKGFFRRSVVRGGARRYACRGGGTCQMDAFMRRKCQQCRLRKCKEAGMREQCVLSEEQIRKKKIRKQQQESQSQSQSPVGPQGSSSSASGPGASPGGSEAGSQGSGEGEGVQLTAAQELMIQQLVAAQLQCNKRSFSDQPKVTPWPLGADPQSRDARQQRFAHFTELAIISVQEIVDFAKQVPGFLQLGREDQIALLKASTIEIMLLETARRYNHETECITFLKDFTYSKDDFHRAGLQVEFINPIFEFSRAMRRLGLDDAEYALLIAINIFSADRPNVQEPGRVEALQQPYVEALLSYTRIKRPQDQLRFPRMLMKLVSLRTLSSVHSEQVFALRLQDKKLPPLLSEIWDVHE
hcDAF12 conf: hcDAF-12 agonism, confirmation assay; 3,400 compounds, 61% hits; activation, % at 6.8 µM; AID 743032; HEK293 hcDAF-12 lit1-tk-luc reporter, luminescence; % of Δ7-dafachronic acid response; shares compounds with hcDAF12 agonist;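 active = mean activation across triplicate tests above the threshold derived from the earlier primary screen, cut at about 5.5% in these data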;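 note: 0% = DMSO only wells and 100% = 3 µM Δ7-dafachronic acid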
hgDAF12 ag: hgDAF-12 agonism, confirmation assay. shares compounds with hgDAF12 agonist. HEK293 GAL4-hgDAF12 luciferase reporter, agonist mode; percent of butyrate response. activation, % at 6.8 µM. 3,300 compounds, 80% hits. AID 743050;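 active = mean activation over triplicate wells above the hit cutoff derived from the earlier primary screen, cut at about 11% in these data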;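 note: 0% = DMSO low control and 100% = 2 mM sodium butyrate high control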
LXRb DAF12 ctr: LXR-beta agonism as DAF-12 counter-screen | HEK293 Gal4-LXR luciferase reporter, 24 h | shares compounds with hgDAF12 agonist | AID 743051 | 3,300 tested, under 10 active | activation, % at 6.8 µM;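 active = mean activation of the triplicate above a set limit carried over from the primary screen, none filed active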
The depositor's hits bear a star; · = no result shown. This is a sample that favours compounds with a hit; in the whole collection about 4.1% have one here.

SMILES	hgDAF12 agonist	DAX1 inh-1	ssDAF-12 act	DAX1 inh-2	hcDAF12 agonist	hgDAF12 ag	LXRb DAF12 ctr	others
O=C(c1cccs1)N1CC[C@H]2[C@H](CCCN2Cc2cc(F)cc(F)c2)C1	-0.8	·	-1.7	0.2	-1.1	·	·
O=c1c2c(n3nnnc3n1Cc1ccc(Cl)cc1)-c1ccccc1CC21CCCC1	-1.9	·	-1.3	0.2	-1.2	·	·
CC(C)C[C@@H]1COc2cc(Br)ccc2S(=O)(=O)N1Cc1cn(CCC2OCCO2)nn1	0.4	·	-1.2	-0.5	-0.8	·	·
CCc1ccc(NC(=O)c2ccc3nc(N)sc3c2)cc1	5.5	1.0	-0.6	1.1	0.3	·	·
Oc1ccc(-c2csc(-c3c[nH]c4ccccc34)n2)c(O)c1	14.2*	3.2	2.7*	3.5	8.3*	17.0*	0.8	LXR ag=1.2;hcDAF12 conf=9.2*
O=C(Nc1cccc2ccccc12)c1ccc(F)cc1	7.0	0.3	-0.4	0.6	-0.1	·	·
C[C@@H]1CCN(C2CC2)S(=O)(=O)c2c(cccc2N2CCC[C@H]2CO)O1	1.7	·	-1.1	-0.1	-1.5	·	·
Cc1ccc(C(=O)Nc2ccc3c(c2)OCCO3)o1	13.3*	0.8	0.4	3.3	9.2*	14.4*	0.7	LXR ag=1.3;hcDAF12 conf=4.7
COc1ccc(C(=O)N[C@H](C(=O)Nc2nc3c(s2)CCCC3)C(C)C)cc1	4.8	-0.1	-0.9	0.5	1.2	·	·
O=C(OCc1ccc(Br)cc1)c1cc([N+](=O)[O-])ccc1N1CCOCC1	-2.4	-1.9	-0.9	-2.1	-1.1	·	·
Cc1c(C(=O)Nc2ccc(Br)cc2)cnn1C	15.0*	2.4	2.3*	1.8	11.2*	12.5*	0.5	LXR ag=0.6;hcDAF12 conf=6.1*
CCOc1ccc(-c2csc(NC(=O)CSCC(=O)O)n2)c2ccccc12	-1.6	-0.8	-1.0	-0.6	-1.2	·	·
Cc1cccc(/C=C(\C(=O)C(=O)O)c2ccc3ccccc3n2)c1	20.7*	0.9	1.8*	3.4	11.4*	13.9*	0.4	LXR ag=0.5;hcDAF12 conf=8.1*
CCOC(=O)Cc1csc(NC(=O)c2ccc(C)o2)n1	2.1	1.1	-1.6	-0.3	-0.7	·	·
N#C/C(=C\c1ccc(OCc2ccc(C(=O)O)cc2)cc1)C(=O)N1CCOCC1	18.6*	-6.2	1.6*	3.5	14.4*	20.5*	1.0	LXR ag=1.4;hcDAF12 conf=7.8*
Cc1ccc(NC(=O)CSCc2ccco2)cc1	17.0*	0.7	1.3*	-0.5	8.0*	13.0*	0.4	LXR ag=0.5;hcDAF12 conf=4.0
c1ccc(N2CCN(c3cnc4ccccc4n3)CC2)cc1	15.4*	0.8	0.1	3.1	7.0*	20.0*	0.7	LXR ag=1.2;hcDAF12 conf=3.3
Cc1cc(C)cc(Cn2cc(CN3CC(N4CCN(C)CC4)CS3(=O)=O)nn2)c1 (stereo not drawn)	0.2	·	-1.4	0.3	1.5	·	·
COc1ccc(-c2csc(Nc3ncccc3C)n2)cc1	16.8*	2.7	0.6	2.1	7.5*	17.1*	0.9	LXR ag=1.2;hcDAF12 conf=5.4
Cc1ccc(N/C=C/C(=O)c2ccccc2)cc1Br	18.6*	1.6	3.4*	3.8*	16.4*	25.3*	1.2	LXR ag=2.4;hcDAF12 conf=16.1*
Cc1cc(OCC(=O)N(C)C2CCCCC2)ccc1Cl	17.4*	0.2	0.7	3.6*	4.1	10.0	0.8
CC(C)(C)NS(=O)(=O)c1ccc(NC(=O)Cc2ccccc2[N+](=O)[O-])cc1	-1.7	0.2	-1.1	-0.7	0.9	·	·
CC(=O)Nc1sc2c(c1-c1nc3ccccc3s1)CCCN(C(C)C)C2	23.7*	·	7.3*	·	41.6*	6.3	1.0	LXR ag=2.4;hcDAF12 conf=20.6*
COc1ccc(/C=C/c2nc(-c3ccccc3O)n(-c3ccccc3)n2)cc1	-1.3	0.7	-1.2	0.6	-0.6	·	·
Oc1[nH]c2ccccc2c1C=Nc1ccccc1	21.0*	12.8*	1.6*	2.8	8.3*	24.1*	0.8	LXR ag=1.1;hcDAF12 conf=8.9*
SMILES	hgDAF12 agonist	DAX1 inh-1	ssDAF-12 act	DAX1 inh-2	hcDAF12 agonist	hgDAF12 ag	LXRb DAF12 ctr	others
O=C(Nc1ccc2c(c1)OCO2)c1ccc2c(c1)OCO2	14.0*	-1.1	2.1*	3.3	7.3*	15.2*	0.8	LXR ag=1.2;hcDAF12 conf=9.3*
CCC(=O)N1CCCC1(C)C(=O)Nc1ccc2scnc2c1 (stereo not drawn)	1.7	·	-0.1	0.4	1.5	·	·
N=C1/C(=C/c2ccc(OCc3ccccc3F)cc2)C(=O)N=C2SC(CC(=O)N3CCOCC3)=NN12	14.8*	1.1	-0.3	0.1	4.0	2.9	0.1
COC(=O)C1CN(Cc2cn(CCOC(C)=O)nn2)CCS(=O)(=O)N1Cc1ccc(Cl)cc1 (stereo not drawn)	-0.5	·	0.6	-0.9	-1.3	·	·
CC1CCC(NC(=O)c2ccc3c(c2)OCO3)CC1 (stereo not drawn)	15.1*	-0.6	0.8	9.1*	9.0*	18.9*	0.9	LXR ag=1.5;hcDAF12 conf=8.6*
Cc1ccc(NC(=O)/C=C/c2cccs2)c([N+](=O)[O-])c1	13.5*	2.0	-0.6	0.7	6.8*	18.6*	0.9	LXR ag=1.0;hcDAF12 conf=6.5*
Cc1ccc(-c2nnc(NC3CCCC3)s2)cc1	15.2*	3.6	0.0	2.2	9.2*	18.6*	0.9	LXR ag=0.9;hcDAF12 conf=3.0
COC1=C/C(=C/c2c(O)c(C#N)c3ccccn23)C=CC1=O	13.6*	3.7	0.9*	2.2	11.2*	11.2*	0.3	LXR ag=0.0;hcDAF12 conf=3.6
N/C(=N\OC(=O)c1cccc([N+](=O)[O-])c1)c1ccccn1	14.8*	3.8	0.9*	1.3	5.8*	12.8*	0.6
COc1ccc2c(c1)CCc1c-2n[nH]c1C(=O)NCCC(C)C	15.0*	1.9	0.4	4.0*	6.8*	16.9*	0.9	LXR ag=1.1;hcDAF12 conf=3.9
CC(=O)Nc1ccc(NC(=O)CSc2cn(CC(=O)N3CCOCC3)c3ccccc23)cc1	2.0	1.4	-0.8	1.0	-1.9	·	·
Cc1cc(=O)[nH]c(N/N=C/c2ccc(N(C)C)cc2)n1	1.4	0.3	-1.2	0.4	-0.6	·	·
O=C(Nc1ccc(Cl)c(Cl)c1)c1ccc2c(c1)OCO2	18.9*	1.6	3.0*	2.3	9.7*	21.6*	1.2	LXR ag=1.4;hcDAF12 conf=7.2*
Cc1cc(NC(=O)c2ccccc2)sc1C	19.2*	0.2	0.4	3.5	9.9*	16.7*	0.8	LXR ag=1.4;hcDAF12 conf=5.4
Cc1cc(N2CCCCC2)n2ncc(-c3ccccc3)c2n1	2.6	-0.7	-0.6	2.1	5.1	·	·
CC(Oc1ccccc1)C(=O)N1CCCc2ccccc21 (stereo not drawn)	-1.7	-1.4	-0.8	-0.6	0.5	·	·
CCN(CC)C1CCN(C(=O)c2cc(COc3ccccc3SC)on2)C1 (stereo not drawn)	0.2	0.7	-1.8	-0.2	-0.4	·	·
c1csc(CNc2nc(Oc3ccncc3)c3sccc3n2)c1	-3.7	·	-0.4	0.2	-1.3	·	·
